Screening data deposited in PubChem by Broad Institute.
A selection: hits, their analogues and other compounds. The true share with any hit is near 8.1%.
Shh pathway inh: Sonic Hedgehog pathway inhibition; inhibition, % (concentration not given with the values); hit rate 2.1% among 22,000; AID 2313; Shh-LIGHT2 Gli-luciferase reporter, 30 h;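 active = mean inhibition across valid replicates above about 65%, limit read from the data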;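 note: pathway switched on by Shh-conditioned medium diluted 1 in 25 in low serum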
NOMO-1 viab: STK33 inhibitor candidate reducing NOMO-1 cell viability | inhibition, % (no concentration beside the values) | hit rate 7.5% among 37,000 | NOMO-1 AML viability, CellTiter-Glo luminescence, 72 h; in the data active = inhibition above about 80%
PD-1 reversal: activators reversing PD-1 mediated T-cell inhibition | primary human CD4 T cells, PD-L1 beads, CellTiter-Glo 96 h | activation, % (concentration not given with the values) | 29,000 tested, under 10 active; call rule not given here;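 note: 0% = median vehicle wells and 100% = positive control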
MITF inh: blocks MITF activity; inhibition, % (no concentration beside the values); TRPM1 promoter luciferase, luminescence, 24 h; AID 2240; hit rate 0.28% among 37,000; in the data active = inhibition above about 85%;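 note: human melanocyte line stably carrying TRPM1 promoter luciferase reporter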
The depositor's hits bear a star.

Screening O=C(CSc1nc(-c2ccccc2)c2cc(Cl)ccc2n1)N1N=CCC1c1ccccc1 (stereo unspecified) returned NOMO-1 viab 43, PD-1 reversal -1 and MITF inh 20.
Screening CC(C)C[C@](CC(=O)OCc1ccc(O[C@@H]2O[C@H](CO)[C@@H](O)[C@H](O)[C@H]2O)cc1)(O[C@@H]1O[C@H](CO)[C@@H](O)[C@H](O)[C@H]1O)C(=O)OCc1ccc(O[C@@H]2O[C@H](CO)[C@@H](O)[C@H](O)[C@H]2O)cc1 returned Shh pathway inh 13, NOMO-1 viab 95*, PD-1 reversal 0 and MITF inh 13.
Screening COc1ccc(S(=O)(=O)Nc2ccc3c(c2)C(=O)N([C@H](C)CO)C[C@H](C)[C@H](CN(C)Cc2ccc(-c4ccccc4)cc2)O3)cc1 returned Shh pathway inh 46, NOMO-1 viab 24, PD-1 reversal 3 and MITF inh 5.
For O=C(CC1NCCNC1=O)Nc1cccc(Cl)c1 (stereo unspecified) the results were NOMO-1 viab -9 and MITF inh -6.
Screening C[C@@H]1CN([C@H](C)CO)C(=O)c2cc(NS(=O)(=O)c3ccc(Cl)cc3)ccc2O[C@@H]1CN(C)Cc1ccc(-c2ccccc2)cc1 returned NOMO-1 viab 109*, PD-1 reversal -1 and MITF inh 26.
Screening O=C(CC1(O)C(=O)N(CCc2ccccc2)c2ccc(Cl)cc21)c1ccco1 (stereo unspecified) returned NOMO-1 viab 38 and MITF inh 7.
CNC[C@@H]1Oc2c(NC(=O)c3cc(C)nn3C)cccc2C(=O)N([C@@H](C)CO)C[C@H]1C was read as Shh pathway inh -30, NOMO-1 viab 3 and MITF inh 7.
For CC(C)=CCc1c2c(c3occ(-c4ccc(O)cc4)c(=O)c3c1O)C=CC(C)(C)O2 the results were Shh pathway inh 51, NOMO-1 viab 107* and MITF inh 37.
c1csc(-c2nn3c(C4COc5ccccc5O4)nnc3s2)c1 (stereo unspecified) was read as NOMO-1 viab 4 and MITF inh -39.
C[C@@H]1CN([C@H](C)CO)C(=O)c2cccc(NC(=O)c3nc4ccccc4s3)c2O[C@H]1CN(C)Cc1ccc(Cl)c(Cl)c1 was read as Shh pathway inh -15, NOMO-1 viab 91*, PD-1 reversal -3 and MITF inh 14.
COc1ccc(NC(=O)Nc2cccc3c2O[C@@H](CN(C)S(=O)(=O)c2ccc(F)cc2)[C@@H](C)CN([C@H](C)CO)C3=O)cc1 was read as Shh pathway inh -31, NOMO-1 viab -8, PD-1 reversal 1 and MITF inh -7.
COc1ccc(NC(=O)Nc2cccc3c2O[C@H](CN(C)Cc2ccc(-c4ccccc4)cc2)[C@H](C)CN([C@H](C)CO)C3=O)cc1 was read as Shh pathway inh -38, NOMO-1 viab 40, PD-1 reversal 1 and MITF inh -7.
`C[C@@H]1CN([C@H](C)CO)C(=O)Cc2cc(N(C)C)ccc2O[C@@H]1CN(C)Cc1ccc(Cl)c(Cl)c1` gave Shh pathway inh 7, NOMO-1 viab 99*, PD-1 reversal -2 and MITF inh -2.
Screening COc1ccc(Cl)cc1NC(=S)NCCn1cc(Cl)cn1 returned NOMO-1 viab -9 and MITF inh 11.
Screening Cc1ccc(S(=O)(=O)c2c(C)nn(C(C)(C)C)c2OC(=O)c2ccccc2Br)cc1 returned NOMO-1 viab 105*, PD-1 reversal -2 and MITF inh 11.
For COc1cccc(C(=O)NC(c2ccc(C)cc2)c2cc(Cl)c3cccnc3c2O)c1 (stereo unspecified) the results were NOMO-1 viab 121*, PD-1 reversal -14 and MITF inh 63.
Screening C[C@@H]1CCCCO[C@@H](CN(C)Cc2ccc(Cl)c(Cl)c2)[C@@H](C)CN([C@H](C)CO)C(=O)c2cc(NC(=O)C3CCCCC3)ccc2O1 returned NOMO-1 viab 114*, PD-1 reversal -2 and MITF inh 50.
`Cn1c2ccccc2c2c3c(c4c5ccccc5n(CCC#N)c4c21)CNC3=O` gave Shh pathway inh -101, NOMO-1 viab 140*, PD-1 reversal -13 and MITF inh 12.
C[C@H]1CN([C@@H](C)CO)C(=O)c2cccc(NC(=O)Nc3ccc(F)cc3)c2O[C@H]1CN(C)S(=O)(=O)c1ccc(Cl)cc1 was read as Shh pathway inh 108*, NOMO-1 viab 100*, PD-1 reversal -6 and MITF inh 61.
C[C@@H]1CN([C@@H](C)CO)C(=O)c2cc(NC(=O)Nc3cccc4ccccc34)ccc2O[C@H]1CN(C)Cc1ccc(C(F)(F)F)cc1 was read as Shh pathway inh -23, NOMO-1 viab 87*, PD-1 reversal 1 and MITF inh 8.
Screening CC(C)(C)C1CCc2c(sc(NC(=O)COc3ccccc3Cl)c2C(N)=O)C1 (stereo unspecified) returned NOMO-1 viab 104*, PD-1 reversal -5 and MITF inh -15.
`C[C@H]1CN([C@@H](C)CO)C(=O)c2cc(NC(=O)Nc3ccc(F)cc3)ccc2O[C@H]1CN(C)Cc1ccc(C(F)(F)F)cc1` gave Shh pathway inh 14, NOMO-1 viab 52, PD-1 reversal -3 and MITF inh 30.
For CCOC(=O)c1cc(NC(=O)CSc2nc3ccccc3[nH]2)ccc1Cl the results were NOMO-1 viab 100*, PD-1 reversal -2 and MITF inh -1.
`c1cn2c3c(n1)CCCc3c1cc(C3CCCCC3)ccc12` gave Shh pathway inh 14, NOMO-1 viab 123*, PD-1 reversal 0 and MITF inh -28.
`CC(Oc1ccccc1)C(=O)Nc1cc([N+](=O)[O-])ccc1O` (stereo unspecified) gave NOMO-1 viab 3, PD-1 reversal 0 and MITF inh 100*.
Screening CCOC(=O)c1sc(SCc2ccccc2)c2c1-c1sccc1N(C)S2(=O)=O returned Shh pathway inh 35, NOMO-1 viab -18, PD-1 reversal -1 and MITF inh 9.
Screening C[C@@H]1O[C@@H](O[C@H]2[C@H](O)[C@@H](O[C@@H]3O[C@H](CO)[C@@H](O)[C@H](O)[C@H]3O)[C@H](O[C@H]3CC[C@@]4(C)C(=CC[C@@H]5C4CC[C@@]4(C)C5C[C@@H]5O[C@]6(CC[C@@](C)(CO)O6)[C@@H](C)[C@@H]54)C3)O[C@@H]2CO)[C@H](O)[C@H](O)[C@H]1O (stereo partly specified) returned Shh pathway inh -1, NOMO-1 viab 23, PD-1 reversal 1 and MITF inh -1.
C[C@H]1CN([C@@H](C)CO)C(=O)c2cccc(NC(=O)c3cnccn3)c2O[C@H]1CN(C)Cc1ccc(C(=O)Nc2ccccc2N)cc1 was read as NOMO-1 viab 129*, PD-1 reversal -6 and MITF inh 28.
For C[C@@H]1CN([C@@H](C)CO)C(=O)Cc2cc(N(C)C)ccc2O[C@@H]1CN(C)S(=O)(=O)c1ccc(F)cc1 the results were Shh pathway inh -31, NOMO-1 viab 55, PD-1 reversal -1 and MITF inh 0.
C[C@@H]1CN([C@H](C)CO)C(=O)Cc2cc(NC(=O)Cn3cnnn3)ccc2O[C@@H]1CN(C)C(=O)Nc1ccc(F)cc1 was read as Shh pathway inh -19, NOMO-1 viab 10, PD-1 reversal 2 and MITF inh 0.
For Cc1ccc(C2=NNC(=O)C(c3cn(CCC#N)c4ccccc34)C2)cc1 (stereo unspecified) the results were NOMO-1 viab 21, PD-1 reversal -2 and MITF inh 14.
